Measurements reported in PubChem BioAssay (NCATS).
Records with an inconclusive call do not appear. The source made the active and inactive calls. Unless noted, calls follow the shape of the full dose curve.

Experiments:
[1] = qHTS for Inhibitors of the Functional Ribonucleoprotein Complex (vRNP) of Lassa (LASV) Arenavirus: LASV Primary Screen - GLuc reporter signal (AID 1347082; calls by dose curve; tested in HEK293 reporter line; also: nearly all actives have a fitted effect of over 60% in size)
[2] = qHTS for Inhibitors of the Functional Ribonucleoprotein Complex (vRNP) of Lassa (LASV) Arenavirus: Viability assay - alamar blue signal for LASV Primary Screen (AID 1347083; calls by dose curve; tested in HEK293 reporter line; also: nearly all actives have a fitted effect of over 80% in size)
[3] = qHTS for Inhibitors of the Functional Ribonucleoprotein Complex (vRNP) of Lymphocytic Choriomeningitis Arenaviruses (LCMV): Viability assay - alamar blue signal for LCMV Primary Screen (AID 1347085; calls by dose curve; tested in HEK293 reporter line; also: nearly all actives have a fitted effect of over 80% in size)
[4] = target: Nucleoprotein (Lymphocytic choriomeningitis virus (strain Armstrong)) (UniProt P09992); test: qHTS for Inhibitors of the Functional Ribonucleoprotein Complex (vRNP) of Lymphocytic Choriomeningitis Arenaviruses (LCMV): LCMV Primary Screen - GLuc reporter signal (AID 1347086); also: nearly all actives have a fitted effect of over 70% in size
Chain of Nucleoprotein (Lymphocytic choriomeningitis virus (strain Armstrong)) (P09992 whole entry, looked up): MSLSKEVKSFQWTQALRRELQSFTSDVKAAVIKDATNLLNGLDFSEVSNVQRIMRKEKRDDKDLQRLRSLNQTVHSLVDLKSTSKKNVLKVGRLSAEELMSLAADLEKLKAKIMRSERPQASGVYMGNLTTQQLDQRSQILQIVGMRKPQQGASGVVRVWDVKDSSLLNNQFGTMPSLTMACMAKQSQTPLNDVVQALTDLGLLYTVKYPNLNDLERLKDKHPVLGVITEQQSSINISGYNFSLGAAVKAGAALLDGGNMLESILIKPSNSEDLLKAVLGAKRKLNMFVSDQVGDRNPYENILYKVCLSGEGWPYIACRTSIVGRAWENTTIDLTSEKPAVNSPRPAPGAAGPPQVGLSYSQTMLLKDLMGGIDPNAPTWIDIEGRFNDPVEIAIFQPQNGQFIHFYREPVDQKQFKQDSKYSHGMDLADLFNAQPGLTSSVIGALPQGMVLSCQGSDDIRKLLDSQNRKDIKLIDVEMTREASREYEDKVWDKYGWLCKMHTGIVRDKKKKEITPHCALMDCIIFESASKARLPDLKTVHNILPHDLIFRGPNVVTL

Measured: Potency
Also: series mostly up to about 57 µM.

Cn1cnc2c1c(=O)[nH]c(=O)n2C
inactive: all assays above

CN(C)CCCOC1(Cc2ccccc2)CCCCCC1
inactive: all assays above

CCCCC1C(=O)N(c2ccccc2)N(c2ccccc2)C1=O
inactive: all assays above

CCOC(=O)[C@H](CCc1ccccc1)N[C@@H](C)C(=O)N1C(=O)N(C)C[C@H]1C(=O)O
inactive: all assays above

CC1(C)OC(=O)Nc2ccc(Br)cc21
inactive: all assays above

CN(C)CCCN1c2ccccc2Sc2ccccc21
inactive: all assays above

CC(=O)NC(Cc1ccccc1)C(=O)O (centres undefined)
inactive: all assays above

CC(C)NCCCC1(C(N)=O)c2ccccc2-c2ccccc21
inactive: all assays above

Nc1ccncc1N
inactive: all assays above

O=[N+]([O-])c1nccn1CO[C@@H](CO)[C@H](O)CO
inactive: all assays above

C#CCN(C)CCCOc1ccc(Cl)cc1Cl
inactive: all assays above

C/C=C/c1ccc(OC)cc1
inactive: all assays above

CCCC(=O)O[C@]1(C(=O)CC)CC[C@H]2[C@@H]3CCC4=CC(=O)CC[C@]4(C)[C@H]3[C@@H](O)C[C@@]21C
inactive: all assays above

Nc1c2c(nc3ccccc13)CCCC2O (centres undefined)
inactive: all assays above

C[N+]1(C)CCC(=C(c2ccccc2)c2ccccc2)CC1
inactive: all assays above

O=C(OCC(COC(=O)c1cccnc1)(COC(=O)c1cccnc1)COC(=O)c1cccnc1)c1cccnc1
inactive: all assays above

COc1cc(C(=O)NCCCCCC(=O)O)cc(OC)c1OC
inactive: all assays above

O=C(O)CCC(=O)OC[C@@H](NC(=O)C(Cl)Cl)[C@H](O)c1ccc([N+](=O)[O-])cc1
inactive: all assays above

Cc1ncc(CSSCc2cnc(C)c(O)c2CO)c(CO)c1O
inactive: all assays above

CCc1cc(Cl)c(OC)c(C(=O)NC[C@@H]2CCCN2CC)c1O
inactive: all assays above

CC(C)[C@@H]1CC[C@@H](C)CC1=O
inactive: all assays above

COc1cc2[nH]c(=O)[nH]c(=O)c2cc1OC
inactive: all assays above

CCN(CC)CC(=O)Nc1c(C)cccc1C(=O)OC
inactive: all assays above

COc1ccc2cc(C=O)ccc2c1
inactive: all assays above

CC[N+](CC)(CC(=O)Nc1c(C)cccc1C)Cc1ccccc1
inactive: all assays above

CNC(=O)c1cnn(-c2nc(N)c3ncn([C@@H]4O[C@H](CO)[C@@H](O)[C@H]4O)c3n2)c1
inactive: all assays above

CC(O)Cn1cnc2c1c(=O)n(C)c(=O)n2C (centres undefined)
inactive: all assays above

CN1CC(=O)N2[C@H](c3ccc4c(c3)OCO4)c3[nH]c4ccccc4c3C[C@@H]2C1=O
inactive: all assays above

COC(=O)C1=C(C)NC(C)=C(C(=O)O[C@@H]2CCCN(Cc3ccccc3)C2)[C@@H]1c1cccc([N+](=O)[O-])c1
inactive: all assays above

NC(=O)C(=O)N/N=C/c1ccc([N+](=O)[O-])o1
inactive: all assays above

C[C@]1(Cn2ccnn2)[C@H](C(=O)O)N2C(=O)C[C@H]2S1(=O)=O
inactive: all assays above

CC1=C(CC(=O)O)c2cc(F)ccc2/C1=C\c1ccc(S(C)(=O)=O)cc1
inactive: all assays above

CN1CCN(C2=Nc3ccccc3Sc3ccc(Cl)cc32)CC1
inactive: all assays above

CC1(C)[C@@H]2CC[C@@]1(C)C(=O)C2
inactive: all assays above

CC(Oc1c(Cl)cccc1Cl)C1=NCCN1 (centres undefined)
inactive: all assays above

CC(C)(C)c1ccc(C(=O)CCCCl)cc1
inactive: all assays above
